# From PubChem BioAssay AID1159580 (chemical genetic matrix, 2015)
# Hit rate of the full screen: of about 5,500 compounds, about 2,000 (36%) were called active. Roughly 18% stayed inconclusive and do not appear here. This is one part of the list. Values without a mark were called inactive. Rule as the data show it: active = normalized growth mostly below about 0.91 (no sharp cut-off); inconclusive = no clear call, values can overlap the other calls; inactive = mostly above about 0.92.
# Test: chemical genetic growth profiling, strain panel (AID 1159580);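 also: tested at 20 µM; growth read once vehicle control cultures reached saturation at 30 °C; 1 = growth at the plate median or of vehicle wells; lower values mean less growth of the strain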
# Conditions: S. cerevisiae deletion strains, growth OD
compound,measurement,setting,value
CCC1(O)CC(OC2CC(N(C)C)C(OC3CC(O)C(OC4CCC(=O)C(C)O4)C(C)O3)C(C)O2)c2c(cc3c(c2O)C(=O)c2c(O)cccc2C3=O)C1C(=O)OC (stereo not drawn),normalized growth,"locus YAL013W, strain DEP1, hits give low values",0.986
same,normalized growth,"locus YBR021W, strain FUR4, hits give low values",1.07
same,normalized growth,"locus YBR229C, strain ROT2, hits give low values",1
same,normalized growth,"locus YCL029C, strain bik1, hits give low values",1
same,normalized growth,"locus YDL035C, strain GPR1, hits give low values",0.978
same,normalized growth,"locus YDL074C, strain BRE1, hits give low values",0.998
same,normalized growth,"locus YDL101C, strain DUN1, hits give low values",0.992
same,normalized growth,"locus YDL134C, strain PPH21, hits give low values",1.01
same,normalized growth,"locus YDL185W, strain tfp1, hits give low values",1.01
same,normalized growth,"locus YDL192W, strain arf1, hits give low values",1.01
same,normalized growth,"locus YDR101C, strain arx1, hits give low values",1.01
same,normalized growth,"locus YDR150W, strain NUM1, hits give low values",1
same,normalized growth,"locus YDR162C, strain NBP2, hits give low values",0.981
same,normalized growth,"locus YDR318W, strain mcm21, hits give low values",1.01
same,normalized growth,"locus YDR388W, hits give low values",1.01
same,normalized growth,"locus YDR502C, strain sam2, hits give low values",1
same,normalized growth,"locus YEL061C, strain CIN8, hits give low values",1.01
same,normalized growth,"locus YER110C, hits give low values",1.01
same,normalized growth,"locus YER155C, strain BEM2, hits give low values",1.01
same,normalized growth,"locus YER167W, strain BCK2, hits give low values",1.01
same,normalized growth,"locus YGL078C, strain dbp3, hits give low values",1.01
same,normalized growth,"locus YGL086W, strain mad1, hits give low values",0.992
same,normalized growth,"locus YGL248W, strain PDE1, hits give low values",0.981
same,normalized growth,"locus YGR135W, strain pre9, hits give low values",1.01
same,normalized growth,"locus YGR229C, strain SMI1, hits give low values",0.96
same,normalized growth,"locus YGR252W, strain gcn5, hits give low values",1.03
same,normalized growth,"locus YHR030C, strain SLT2, hits give low values",1
same,normalized growth,"locus YHR079C, strain IRE1 (second series), hits give low values",1.01
same,normalized growth,"locus YHR094C, strain hxt1, hits give low values",1.01
same,normalized growth,"locus YHR129C, strain ARP1, hits give low values",0.995
same,normalized growth,"locus YHR200W, strain rpn10, hits give low values",1.01
same,normalized growth,"locus YIL066C, strain RNR3, hits give low values",1
same,normalized growth,"locus YIL073C, strain SPO22, hits give low values",1.04
same,normalized growth,"locus YIL125W, strain kgd1, hits give low values",1
same,normalized growth,"locus YIR030C, strain dcg1, hits give low values",1.01
same,normalized growth,"locus YJL095W, strain BCK1, hits give low values",0.983
same,normalized growth,"locus YJL134W, strain LCB3, hits give low values",1.01
same,normalized growth,"locus YJL168C, strain set2, hits give low values",1.01
same,normalized growth,"locus YJL187C, strain SWE1 (second series), hits give low values",0.998
same,normalized growth,"locus YJR043C, strain POL32, hits give low values",0.986
same,normalized growth,"locus YJR075W, strain HOC1, hits give low values",0.975
same,normalized growth,"locus YKL009W, strain mrt4, hits give low values",1.01
same,normalized growth,"locus YKL068W, hits give low values",1
same,normalized growth,"locus YKL085W, strain MDH1 (second series), hits give low values",0.993
same,normalized growth,"locus YKL085W, strain MDH1, hits give low values",0.993
same,normalized growth,"locus YKR001C, strain vps1, hits give low values",1.01
same,normalized growth,"locus YLR039C, strain RIC1, hits give low values",0.981
same,normalized growth,"locus YLR058C, strain SHM2, hits give low values",1
same,normalized growth,"locus YLR102C, strain apc9, hits give low values",1.01
same,normalized growth,"locus YLR262C, strain YPT6, hits give low values",0.958
same,normalized growth,"locus YLR268W, strain sec22, hits give low values",0.98
same,normalized growth,"locus YLR330W, strain CHS5, hits give low values",1
same,normalized growth,"locus YLR342W, strain FKS1 (second series), hits give low values",0.976
same,normalized growth,"locus YLR371W, strain rom2, hits give low values",1.01
same,normalized growth,"locus YLR418C, strain cdc73, hits give low values",1.01
same,normalized growth,"locus YML016C, strain PPZ1, hits give low values",0.997
same,normalized growth,"locus YML032C, strain rad52, hits give low values",0.893 (active)
same,normalized growth,"locus YML124C, strain tub3, hits give low values",0.999
same,normalized growth,"locus YMR078C, strain ctf18, hits give low values",1.01
same,normalized growth,"locus YMR223W, strain ubp8, hits give low values",1
same,normalized growth,"locus YMR263W, strain SAP30, hits give low values",0.998
same,normalized growth,"locus YMR307W, strain GAS1, hits give low values",0.601
same,normalized growth,"locus YNL067W, strain RPL9B, hits give low values",0.992
same,normalized growth,"locus YNL233W, strain BNI4, hits give low values",0.997
same,normalized growth,"locus YNL250W, strain rad50, hits give low values",0.999
same,normalized growth,"locus YNL271C, strain bni1, hits give low values",1
same,normalized growth,"locus YNL298W, strain CLA4, hits give low values",1.02
same,normalized growth,"locus YNL307C, strain MCK1, hits give low values",1.01
same,normalized growth,"locus YNR052C, strain pop2, hits give low values",0.996
same,normalized growth,"locus YOL006C, strain TOP1, hits give low values",0.812
same,normalized growth,"locus YOL012C, strain htz1",0.589
same,normalized growth,"locus YOL147C, strain pex11, hits give low values",1.01
same,normalized growth,"locus YOR061W, strain CKA2, hits give low values",1
same,normalized growth,"locus YOR069W, strain VPS5, hits give low values",1
same,normalized growth,"locus YOR136W, strain idh2, hits give low values",1
same,normalized growth,"locus YOR144C, strain elg1, hits give low values",1
same,normalized growth,"locus YOR184W, strain ser1, hits give low values",0.982
same,normalized growth,"locus YOR316C, strain cot1, hits give low values",1.01
same,normalized growth,"locus YPR119W, strain clb2, hits give low values",1.02
same,normalized growth,"locus YPR141C, strain kar3, hits give low values",0.986
same,normalized growth,"locus YPR163C, strain tif3, hits give low values",1.02
same,normalized growth,"locus YPR167C, strain met16, hits give low values",1
same,normalized growth,"strain wtn01, hits give low values",0.983
